In PubChem BioAssay (NCI) one finds growth data, which are given here for 39 compounds.

This is part of a sample that, as a whole, favours compounds with a hit. Of some 83,000 tested, about 20% had one in any assay.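 Percent growth is the endpoint: 0 to 100 indicates growth inhibition (40 means 60% inhibition), 0 means no net growth, and negative values indicate cell death.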 The source made the active and inactive calls. How the source made its calls: active means growth percent below 10; inactive means the rest.

In one experiment the test system is SK-MEL-5 melanoma. The experiment is described as follows: NCI-60 one-dose screen, 48 h (100 = growth as untreated, 0 = no growth, -100 = all killed). To be noted: 10 µM unless noted.
Consider `O=C(Nc1ccc(Oc2ccc(Nc3nc4ccccc4s3)cc2)cc1)Nc1ccc(Cl)c(C(F)(F)F)c1`, for which the growth is -84.8% (active).

Regarding `C[C@]12CCc3nc(Nc4ccc(O)cc4)sc3C1=CC[C@@H]1[C@@H]2CC[C@]2(C)/C(=N/NC(N)=S)CC[C@@H]12`, the growth is -61.2% (active).

As to `Cc1cc(N=Nc2ccc(-c3ccc(N=Nc4ccc(O)c(C(=O)O)c4)cc3)cc2)c(N)c(N=Nc2ccc(C(=O)O)cc2)c1N`, the growth was 87% (inactive).

As to `c1ccc2c(c1)cnc1ccccc12`, the growth was 98.5% (inactive).

Take `Cc1cc(C)c2c(n1)sc1c(Nc3ccc(OCc4ccccc4)cc3)ncnc12`: the growth is 104% (inactive).

For the compound `COc1ccc2[nH]c(C(=O)OCc3ccc4cccc(O)c4n3)cc2c1`, the growth was -56.9% (active).

For `Cc1ccc2oc(=O)cc(-c3nc4ccc([N+](=O)[O-])cc4[nH]3)c2c1`, the growth was 28.9% (inactive).

For the compound `Cc1nc2ccc(Nc3nc(Cl)nc(N4CCOCC4)n3)cc2n1Cc1ccccc1`, the growth was 89.5% (inactive).

As to `CC(=O)c1c(O)c(C)c(O)c2c1OC1=CC(=O)/C(=C(/C)N)C(=O)C12C` (configuration not stated), the growth was 88.4% (inactive).

Regarding `O=C(CI)NCCNc1cccc2c(S(=O)(=O)O)cccc12`, the growth was 99.6% (inactive).

Regarding `O=c1[nH]cnc2nc[nH]c12`, the growth is 102% (inactive).

Consider `CCN(CC)C(Cl)=Nc1ccc(Cl)cc1`, for which the growth is 102% (inactive).

For `c1ccc2c(Cc3csc4ccccc34)csc2c1`, the growth was 91% (inactive).

In the case of `COS(=O)(=O)CCN(CCOS(C)(=O)=O)S(C)(=O)=O`, the growth is 104% (inactive).

As to `COc1cc(C2CC(c3cccc(Nc4ccnc5cc(Cl)ccc45)c3)=NN2c2ccccc2)cc(OC)c1OC` (configuration not stated), the growth was 62.1% (inactive).

For the compound `O=C1/C(=C\c2cccn2Cc2ccc(F)cc2)c2ccccc2N1c1c(Cl)cccc1Cl`, the growth was 57.7% (inactive).

With `CC(C)(C)c1ccc(Cn2c(-c3nonc3N)nc3ccccc32)cc1`, the growth was 74.9% (inactive).

Take `CSC(=S)N/N=C(\C)c1ccccn1`: the growth is -47.7% (active).

Turning to `CCC(C)C1NC(=O)c2nc(oc2-c2ccccc2)-c2csc(n2)-c2csc(n2)-c2nc(oc2C)-c2coc(n2)CNC(=O)C(C(C)CC)NC1=O` (configuration not stated), the growth was -91.3% (active).

`CCOC(=O)C1=C(C)NC(SCc2nnc(-c3ccc(Cl)cc3)o2)=NC1c1ccc(Br)cc1` (configuration not stated): the growth is 51.4% (inactive).

As for `CC(CN1CCN(C)CC1)CN1c2ccccc2Sc2ccc(C(F)(F)F)cc21` (configuration not stated), the growth is -82.7% (active).

On to `CCCOC(=O)C1c2cc3c(cc2CC(C)C1C(=O)OCCC)OCO3` (configuration not stated), for which the growth is 92.4% (inactive).

Turning to `COc1cc(C2CC(c3ccc(Nc4ccnc5cc(Cl)ccc45)cc3)=NN2c2ccccc2)cc(OC)c1OC` (configuration not stated), the growth is 49.5% (inactive).

As to `CC(=O)c1c(C)nc(-c2cc(C)cc(Cl)c2)nc1-c1cccc(Oc2ccccc2)c1`, the growth is 77.1% (inactive).

Take `CC(C)NC(=O)OCC#CCOC(=O)NC(C)C`: the growth was 106% (inactive).

As for `Cc1nc2c(-c3cnc(N)nc3)nc(N3CCOCC3)nc2n1C(C)C`, the growth is -21.2% (active).

For `[Ag].[Ag].[NH-]S(=O)(=O)c1ccc(N=Nc2cc(N=Nc3ccc(S([NH-])(=O)=O)cc3)c3c(NC(=O)C(Cl)Cl)cccc3c2OC(=O)C(Cl)Cl)cc1.[c-]1nccs1.[c-]1nccs1`, the growth is 35.6% (inactive).

With `Nc1ccc(N(O)/C=C2\C=CC=CC2=O)cc1N`, the growth is 76.3% (inactive).

`Cc1nc2ccc(Nc3nc(N4CCOCC4)nc(N4CCN(C)CC4)n3)cc2n1Cc1ccccc1`: the growth is 71.4% (inactive).

Take `CC(C)CC(NC(=O)C(CCCN=C(N)N)NC(=O)OCc1ccccc1)C(=O)NC(CNC(=O)/C=C/c1ccccc1)C(C)C` (configuration not stated): the growth is 106% (inactive).

For `CCOC(=O)c1ccc(NCCC(=O)O)cc1`, the growth is 104% (inactive).

On to `Cc1ccc(-c2cnc3sc4ccc(Cl)cc4n23)cc1`, for which the growth was 95.6% (inactive).

For the compound `COc1cc(C)c2c(=O)c3c(oc2c1)C(=O)c1c(O)c(OC)cc(O)c1C3=O`, the growth is -43.8% (active).

For the compound `O=C(OCc1ccc2c(Br)cc(Br)c(O)c2n1)c1cc2ccccc2[nH]1`, the growth was -47.5% (active).

Consider `CN1CCN(Cc2ccc(NC(=O)c3cncc(C#Cc4cnc5cccnn45)c3)cc2C(F)(F)F)CC1`, for which the growth is 1.22% (active).

Consider `CCOC(=O)c1ccccc1SC(C[N+](=O)[O-])c1ccccc1` (configuration not stated), for which the growth was 84.3% (inactive).

For the compound `CC(C)CC(NC(=O)OCC1c2ccccc2-c2ccccc21)C(=O)O` (configuration not stated), the growth was 101% (inactive).

Regarding `CN1CCN(Cc2ccc(NC(=O)c3cncc(C#Cc4ccc(N)nc4)c3)cc2C(F)(F)F)CC1`, the growth was -5.69% (active).

For the next experiment, the system named is UACC-62 melanoma. Described as above. To be noted: 10 µM unless noted.
For `O=C(Nc1ccc(Oc2ccc(Nc3nc4ccccc4s3)cc2)cc1)Nc1ccc(Cl)c(C(F)(F)F)c1`, the growth was 1.63% (active).

Turning to `C[C@]12CCc3nc(Nc4ccc(O)cc4)sc3C1=CC[C@@H]1[C@@H]2CC[C@]2(C)/C(=N/NC(N)=S)CC[C@@H]12`, the growth was -74.8% (active).

For `Cc1cc(N=Nc2ccc(-c3ccc(N=Nc4ccc(O)c(C(=O)O)c4)cc3)cc2)c(N)c(N=Nc2ccc(C(=O)O)cc2)c1N`, the growth is 71.2% (inactive).

Turning to `c1ccc2c(c1)cnc1ccccc12`, the growth was 98.9% (inactive).

On to `Cc1cc(C)c2c(n1)sc1c(Nc3ccc(OCc4ccccc4)cc3)ncnc12`, for which the growth is 105% (inactive).

On to `COc1ccc2[nH]c(C(=O)OCc3ccc4cccc(O)c4n3)cc2c1`, for which the growth was -81% (active).

With `Cc1ccc2oc(=O)cc(-c3nc4ccc([N+](=O)[O-])cc4[nH]3)c2c1`, the growth was 39.5% (inactive).

As for `Cc1nc2ccc(Nc3nc(Cl)nc(N4CCOCC4)n3)cc2n1Cc1ccccc1`, the growth is 92.3% (inactive).

In the case of `CC(=O)c1c(O)c(C)c(O)c2c1OC1=CC(=O)/C(=C(/C)N)C(=O)C12C` (configuration not stated), the growth was 77.8% (inactive).

With `O=C(CI)NCCNc1cccc2c(S(=O)(=O)O)cccc12`, the growth was 89.5% (inactive).

As for `O=c1[nH]cnc2nc[nH]c12`, the growth was 102% (inactive).

Turning to `CCN(CC)C(Cl)=Nc1ccc(Cl)cc1`, the growth is 102% (inactive).

For `c1ccc2c(Cc3csc4ccccc34)csc2c1`, the growth was 86.4% (inactive).

On to `COS(=O)(=O)CCN(CCOS(C)(=O)=O)S(C)(=O)=O`, for which the growth is 102% (inactive).

Turning to `COc1cc(C2CC(c3cccc(Nc4ccnc5cc(Cl)ccc45)c3)=NN2c2ccccc2)cc(OC)c1OC` (configuration not stated), the growth is 9.18% (active).

On to `O=C1/C(=C\c2cccn2Cc2ccc(F)cc2)c2ccccc2N1c1c(Cl)cccc1Cl`, for which the growth was 62% (inactive).

`CC(C)(C)c1ccc(Cn2c(-c3nonc3N)nc3ccccc32)cc1`: the growth is 69.5% (inactive).

For the compound `CSC(=S)N/N=C(\C)c1ccccn1`, the growth is -22.3% (active).

As for `CCC(C)C1NC(=O)c2nc(oc2-c2ccccc2)-c2csc(n2)-c2csc(n2)-c2nc(oc2C)-c2coc(n2)CNC(=O)C(C(C)CC)NC1=O` (configuration not stated), the growth was -70.5% (active).

With `CCOC(=O)C1=C(C)NC(SCc2nnc(-c3ccc(Cl)cc3)o2)=NC1c1ccc(Br)cc1` (configuration not stated), the growth was 55.3% (inactive).

As to `CC(CN1CCN(C)CC1)CN1c2ccccc2Sc2ccc(C(F)(F)F)cc21` (configuration not stated), the growth is -40.4% (active).

As to `Cc1[nH]nc2ccc3nc(-c4ccc5[nH]ncc5c4)c4c(c3c12)CCCC4`, the growth was 10.1% (inactive).

In the case of `CCCOC(=O)C1c2cc3c(cc2CC(C)C1C(=O)OCCC)OCO3` (configuration not stated), the growth was 75.4% (inactive).

`COc1cc(C2CC(c3ccc(Nc4ccnc5cc(Cl)ccc45)cc3)=NN2c2ccccc2)cc(OC)c1OC` (configuration not stated): the growth is 49.9% (inactive).

With `CC(=O)c1c(C)nc(-c2cc(C)cc(Cl)c2)nc1-c1cccc(Oc2ccccc2)c1`, the growth was 52.1% (inactive).

Consider `CC(C)NC(=O)OCC#CCOC(=O)NC(C)C`, for which the growth is 99.6% (inactive).

For `Cc1nc2c(-c3cnc(N)nc3)nc(N3CCOCC3)nc2n1C(C)C`, the growth was -39.9% (active).

In the case of `[Ag].[Ag].[NH-]S(=O)(=O)c1ccc(N=Nc2cc(N=Nc3ccc(S([NH-])(=O)=O)cc3)c3c(NC(=O)C(Cl)Cl)cccc3c2OC(=O)C(Cl)Cl)cc1.[c-]1nccs1.[c-]1nccs1`, the growth is 91.8% (inactive).

For `Nc1ccc(N(O)/C=C2\C=CC=CC2=O)cc1N`, the growth was 66.1% (inactive).

Consider `Cc1nc2ccc(Nc3nc(N4CCOCC4)nc(N4CCN(C)CC4)n3)cc2n1Cc1ccccc1`, for which the growth is 107% (inactive).

Turning to `CC(C)CC(NC(=O)C(CCCN=C(N)N)NC(=O)OCc1ccccc1)C(=O)NC(CNC(=O)/C=C/c1ccccc1)C(C)C` (configuration not stated), the growth was 102% (inactive).

Regarding `CCOC(=O)c1ccc(NCCC(=O)O)cc1`, the growth was 102% (inactive).

Regarding `Cc1ccc(-c2cnc3sc4ccc(Cl)cc4n23)cc1`, the growth is 87.9% (inactive).

Consider `COc1cc(C)c2c(=O)c3c(oc2c1)C(=O)c1c(O)c(OC)cc(O)c1C3=O`, for which the growth was 22.5% (inactive).

Turning to `O=C(OCc1ccc2c(Br)cc(Br)c(O)c2n1)c1cc2ccccc2[nH]1`, the growth was -83% (active).

Take `CN1CCN(Cc2ccc(NC(=O)c3cncc(C#Cc4cnc5cccnn45)c3)cc2C(F)(F)F)CC1`: the growth was 10% (inactive).

With `CCOC(=O)c1ccccc1SC(C[N+](=O)[O-])c1ccccc1` (configuration not stated), the growth was 97.8% (inactive).

As to `CC(C)CC(NC(=O)OCC1c2ccccc2-c2ccccc21)C(=O)O` (configuration not stated), the growth is 104% (inactive).

Consider `CN1CCN(Cc2ccc(NC(=O)c3cncc(C#Cc4ccc(N)nc4)c3)cc2C(F)(F)F)CC1`, for which the growth is -5.85% (active).
